Several values for one entry are separate records, joined by “and”; a condition that tells them apart may be missing. Identical values can stand only once. Records with an inconclusive call do not appear. Some structures have more than one record in an assay (separate samples or runs), and their calls can disagree. Activity calls are given as the source filed them. Unless noted, calls come from the whole dose curve; as a rule, active = well fitted curve in the direction sought with a large enough effect in the repeat runs; inconclusive = weak or mixed curves; inactive = no such curve, though single readings can be large; an effect the other way counts as inactive or inconclusive.
Tests used:
[1] = target: Aryl hydrocarbon receptor (Homo sapiens) (UniProt P35869); experiment: qHTS assay to identify small molecule that activate the aryl hydrocarbon receptor (AhR) signaling pathway (AID 743085); note: nearly all actives have a fitted effect of over 15% in size; note: potency is the fitted concentration of half-maximal effect;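 for activation: HG2L7.5c1 human HepG2 liver cells with stably integrated DRE-driven firefly reporter; series mostly up to about 70 µM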
Sequence of Aryl hydrocarbon receptor (Homo sapiens) (P35869 whole entry, looked up): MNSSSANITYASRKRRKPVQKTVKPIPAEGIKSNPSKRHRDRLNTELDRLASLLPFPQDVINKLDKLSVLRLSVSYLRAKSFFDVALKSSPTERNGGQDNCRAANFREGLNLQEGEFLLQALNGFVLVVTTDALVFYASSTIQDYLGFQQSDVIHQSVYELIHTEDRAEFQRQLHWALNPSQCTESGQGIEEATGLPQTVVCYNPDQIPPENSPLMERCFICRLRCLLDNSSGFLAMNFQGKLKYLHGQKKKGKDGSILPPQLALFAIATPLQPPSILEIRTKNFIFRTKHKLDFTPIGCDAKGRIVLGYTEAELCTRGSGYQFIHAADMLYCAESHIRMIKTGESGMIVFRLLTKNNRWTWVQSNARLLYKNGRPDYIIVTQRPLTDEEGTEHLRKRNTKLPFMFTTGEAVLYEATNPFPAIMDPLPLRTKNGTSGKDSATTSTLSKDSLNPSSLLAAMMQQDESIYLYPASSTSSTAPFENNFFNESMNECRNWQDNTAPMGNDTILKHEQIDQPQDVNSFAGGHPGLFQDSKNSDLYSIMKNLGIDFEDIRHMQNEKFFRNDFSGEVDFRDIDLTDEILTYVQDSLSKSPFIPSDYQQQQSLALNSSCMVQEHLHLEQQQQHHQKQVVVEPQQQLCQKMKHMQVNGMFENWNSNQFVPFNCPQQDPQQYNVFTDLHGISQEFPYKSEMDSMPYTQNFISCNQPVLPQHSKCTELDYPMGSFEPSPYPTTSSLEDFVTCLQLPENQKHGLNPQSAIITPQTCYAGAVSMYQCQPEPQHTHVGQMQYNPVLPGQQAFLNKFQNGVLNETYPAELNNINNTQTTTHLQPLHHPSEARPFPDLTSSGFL
Method in brief: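 Reporter assay in engineered HepG2 line HG2L7.5c1, whose plasmid carries twenty dioxin responsive elements upstream of firefly luciferase. Treatment lasted 24 h at 37C; ONE-Glo luminescence gauged induction.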

[2] = qHTS assay to identify small molecule that activate the aryl hydrocarbon receptor (AhR) signaling pathway - cell viability counter screen (AID 743086); note: nearly all actives have a fitted effect of over 45% in size; note: potency is the fitted concentration of half-maximal effect
Method in brief: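 Cytotoxicity counter screen: CellTiter-Fluor signal (30 min, 37 C) in 4000 HepG2 cells/well carrying the DRE-luciferase reporter, following 24 h compound exposure at 37 C.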

[3] = qHTS assay to identify small molecule antagonists of the peroxisome proliferator-activated receptor gamma (PPARg) signaling pathway - cell viability counter screen (AID 743194); note: nearly all actives have a fitted effect of over 55% in size; note: potency is the fitted concentration of half-maximal effect
Method in brief: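 Viability was measured as CellTiter-Glo luminescence in GeneBLAzer PPARg UAS-bla HEK293H cells. These cells had been exposed 17 h at 37 C to compounds together with rosiglitazone at 50 nM final, with the beta-lactamase readout taken in the same wells.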

[4] = qHTS assay for small molecule agonists of the antioxidant response element (ARE) signaling pathway - cell viability counter screen (AID 743203; calls by dose curve; note: nearly all actives have a fitted effect of over 55% in size; note: potency is the fitted concentration of half-maximal effect)
Method in brief: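 Parallel cytotoxicity read-out for the ARE-bla screen: HepG2 reporter cells, 16 hrs with compounds, then CellTiter-Glo luminescence.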

[5] = qHTS assay for small molecule activators of the heat shock response signaling pathway - cell viability counter screen (AID 743209); note: nearly all actives have a fitted effect of over 50% in size; note: potency is the fitted concentration of half-maximal effect
Method in brief: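 To flag cytotoxic compounds, HSE-bla HeLa cells plated at 1500 cells/well were dosed for 5 h at 37 C, followed by the reporter FRET read and then CellTiter-Glo, with luminescence recorded 30 min after reagent addition.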

[6] = qHTS assay to identify small molecule agonists of the peroxisome proliferator-activated receptor delta (PPARd) signaling pathway - cell viability counter screen (AID 743211); note: nearly all actives have a fitted effect of over 55% in size; note: potency is the fitted concentration of half-maximal effect
Method in brief: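 Multiplexed format: after the 2 h room-temperature LiveBLAzer B/G FRET step, CellTiter-Glo was added to the same wells. Luminescence after 30 min gave cell viability; compound exposure was 17 h at 37C.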

[7] = qHTS assay to identify small molecule antagonists of the peroxisome proliferator-activated receptor delta (PPARd) signaling pathway - cell viability counter screen (AID 743213); note: potency is the fitted concentration of half-maximal effect; nearly all actives have a fitted effect of over 50% in size
Method in brief: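 In this counter screen, HEK293H cells carrying a UAS-beta-lactamase reporter are co-treated with test compounds and 300 nM L165041 (final) for 17 h at 37 C; cell viability is quantified by CellTiter-Glo luminescence.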

[8] = qHTS assay to identify small molecule agonists of the farnesoid-X-receptor (FXR) signaling pathway - cell viability counter screen (AID 743218); note: nearly all actives have a fitted effect of over 45% in size; note: potency is the fitted concentration of half-maximal effect
Method in brief: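 Same-well cytotoxicity check on FXR-UAS-bla HEK 293T cells: 5 h attachment, 16 h compound at 37 C, CellTiter-Glo luminescence read at room temperature after 30 min.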

[9] = qHTS assay to identify small molecule antagonists of the farnesoid-X-receptor (FXR) signaling pathway - cell viability counter screen (AID 743221; active = well fitted cell-killing curve with a large enough effect in the repeat runs, not every such curve was filed as active; note: nearly all actives have a fitted effect of over 50% in size; note: potency is the fitted concentration of half-maximal effect)
Method in brief: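 CellTiter-Glo, 30 min RT, luminescence; same wells as the LiveBLAzer FRET read. Cells: FXR-UAS-bla HEK 293T. Treatment: compound with chenodeoxycholic acid 50 uM final, 16 h at 37 C.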

[10] = qHTS assay to identify small molecule agonists of the vitamin D receptor (VDR) signaling pathway - cell viability counter screen (AID 743224); note: nearly all actives have a fitted effect of over 50% in size; note: potency is the fitted concentration of half-maximal effect
Method in brief: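 Counter screen for cytotoxicity: VDR-bla cells at 2,000 cells/well, 16 h compound exposure, then CellTiter-Glo luminescence after the beta-lactamase measurement.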

[11] = target: Bile acid receptor (Homo sapiens) (UniProt Q96RI1); experiment: qHTS assay to identify small molecule antagonists of the farnesoid-X-receptor (FXR) signaling pathway (AID 743217; active = well fitted inhibition curve with a large enough effect in the signal ratio in the repeat runs, not every such curve was filed as active; the % refers to the signal ratio; note: potency is the fitted concentration of half-maximal effect)
Sequence of Bile acid receptor (Homo sapiens) (Q96RI1 whole entry, looked up): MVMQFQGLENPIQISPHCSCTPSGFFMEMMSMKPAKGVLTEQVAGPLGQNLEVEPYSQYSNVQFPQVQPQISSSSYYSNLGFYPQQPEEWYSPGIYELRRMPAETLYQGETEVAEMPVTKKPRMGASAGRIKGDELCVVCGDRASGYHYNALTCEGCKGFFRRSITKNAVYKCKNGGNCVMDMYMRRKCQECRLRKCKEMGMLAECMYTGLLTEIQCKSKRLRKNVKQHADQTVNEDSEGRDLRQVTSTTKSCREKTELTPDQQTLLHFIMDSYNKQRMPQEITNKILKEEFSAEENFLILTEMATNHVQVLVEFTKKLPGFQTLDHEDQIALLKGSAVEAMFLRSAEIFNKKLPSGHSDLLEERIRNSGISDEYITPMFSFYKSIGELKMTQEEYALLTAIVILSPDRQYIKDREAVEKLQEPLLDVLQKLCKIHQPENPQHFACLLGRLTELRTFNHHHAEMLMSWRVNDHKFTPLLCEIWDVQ
Method in brief: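 Quantitative HTS, beta-lactamase reporter format: FXR-UAS-bla HEK 293T cells co-treated 16 h at 37 °C with compounds and 50 uM final chenodeoxycholic acid, then read by B/G FRET fluorescence.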

[12] = target: Peroxisome proliferator-activated receptor delta (Homo sapiens) (UniProt Q03181); experiment: qHTS assay to identify small molecule antagonists of the peroxisome proliferator-activated receptor delta (PPARd) signaling pathway (AID 743215; active = well fitted inhibition curve with a large enough effect in the signal ratio in the repeat runs, not every such curve was filed as active; the % refers to the signal ratio;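 note: cells stimulated with agonist L165041 at 300 nM final during compound exposure; potency is the fitted concentration of half-maximal effect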)
Sequence of Peroxisome proliferator-activated receptor delta (Homo sapiens) (Q03181 whole entry, looked up): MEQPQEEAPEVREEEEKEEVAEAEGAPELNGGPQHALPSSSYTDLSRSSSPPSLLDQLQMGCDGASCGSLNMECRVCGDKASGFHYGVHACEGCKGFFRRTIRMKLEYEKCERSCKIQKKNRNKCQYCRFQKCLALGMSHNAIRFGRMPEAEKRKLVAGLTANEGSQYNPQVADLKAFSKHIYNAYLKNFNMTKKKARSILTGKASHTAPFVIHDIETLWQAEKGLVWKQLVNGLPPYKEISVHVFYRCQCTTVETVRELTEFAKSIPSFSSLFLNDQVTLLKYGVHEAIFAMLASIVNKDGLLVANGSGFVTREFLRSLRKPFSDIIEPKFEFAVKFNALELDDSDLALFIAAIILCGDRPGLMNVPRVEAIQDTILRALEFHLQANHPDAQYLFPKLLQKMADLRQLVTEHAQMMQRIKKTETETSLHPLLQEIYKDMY
Method in brief: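 Screen format: qHTS, antagonist mode. HEK293H PPARd-bla cells received compound and 300 nM L165041 (final), 17 h, 37 C. Beta-lactamase detected via FRET substrate fluorescence, 2 h, room temperature.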

[13] = qHTS assay for small molecule agonists of the antioxidant response element (ARE) signaling pathway (AID 743202; active = well fitted activation curve with a large enough effect in the signal ratio in the repeat runs, not every such curve was filed as active; the % refers to the signal ratio; note: potency is the fitted concentration of half-maximal effect)
Method in brief: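 Beta-lactamase reporter activity, read as fluorescence intensity, reflects ARE/Nrf2 pathway induction in HepG2 cells after 16 h compound exposure at 37 C; substrate loading was 2 h at room temperature.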

[14] = target: Vitamin D3 receptor (Homo sapiens) (UniProt P11473); experiment: qHTS assay to identify small molecule antagonists of the vitamin D receptor (VDR) signaling pathway (AID 743223; active = well fitted inhibition curve with a large enough effect in the signal ratio in the repeat runs, not every such curve was filed as active; the % refers to the signal ratio)
Sequence of Vitamin D3 receptor (Homo sapiens) (P11473 whole entry, looked up): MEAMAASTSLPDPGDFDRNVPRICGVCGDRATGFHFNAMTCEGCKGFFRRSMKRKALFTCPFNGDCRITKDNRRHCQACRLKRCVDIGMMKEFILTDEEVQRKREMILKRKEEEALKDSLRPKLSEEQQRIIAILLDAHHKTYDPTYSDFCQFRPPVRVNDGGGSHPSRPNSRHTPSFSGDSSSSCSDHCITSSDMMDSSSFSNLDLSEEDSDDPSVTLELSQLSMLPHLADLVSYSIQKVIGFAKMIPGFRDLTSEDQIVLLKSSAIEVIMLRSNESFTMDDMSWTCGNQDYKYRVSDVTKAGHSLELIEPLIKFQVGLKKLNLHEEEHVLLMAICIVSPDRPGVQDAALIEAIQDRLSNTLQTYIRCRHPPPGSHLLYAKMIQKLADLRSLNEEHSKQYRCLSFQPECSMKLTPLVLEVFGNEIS
Method in brief: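 After VDR-bla cells are plated and left 4 h at 37C, DMSO-dissolved compounds and 3 nM (final) calcitriol agonist are added. Incubation continues 16 h at 37C; FRET beta-lactamase substrate then develops 2 h at room temperature.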

[15] = qHTS assay for small molecule activators of the heat shock response signaling pathway (AID 743210; active = well fitted activation curve with a large enough effect in the signal ratio in the repeat runs, with a control signal flat, not every such curve was filed as active; the % refers to the signal ratio;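 note: HeLa cells with beta-lactamase reporter driven by heat shock elements; series mostly up to about 63 µM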)
Method in brief: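 Fluorescence from a cleaved B/G FRET substrate (2.5 h, room temp) reports HSE-driven beta-lactamase in HeLa cells treated 5 h at 37 C with DMSO-dissolved compounds.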

[16] = target: Peroxisome proliferator-activated receptor delta (Homo sapiens) (UniProt Q03181); experiment: qHTS assay to identify small molecule agonists of the peroxisome proliferator-activated receptor delta (PPARd) signaling pathway (AID 743212; calls by dose curve;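 note: HEK293H cells with PPARd UAS beta-lactamase reporter GeneBLAzer system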)
Method in brief: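 Steps: seed PPARd-bla HEK293H cells; incubate 5 h, 37 C, 5% CO2; add compounds in DMSO; incubate, 37 C; add LiveBLAzer B/G FRET substrate; hold 2 h at room temperature; measure fluorescence.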

[17] = target: Bile acid receptor (Homo sapiens) (UniProt Q96RI1); experiment: qHTS assay to identify small molecule agonists of the farnesoid-X-receptor (FXR) signaling pathway (AID 743220; active = well fitted activation curve with a large enough effect in the signal ratio in the repeat runs, not every such curve was filed as active; the % refers to the signal ratio)
Method in brief: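 FXR-UAS-bla HEK 293T cells carrying a UAS-driven beta-lactamase reporter were plated for 5 h at 37C/5% CO2, then exposed to DMSO-dissolved Tox21 10K compounds for 16 h at 37C. A LiveBLAzer B/G FRET substrate was loaded for 2 h at room temperature before fluorescence reading.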

[18] = target: Vitamin D3 receptor (Homo sapiens) (UniProt P11473); experiment: qHTS assay to identify small molecule agonists of the vitamin D receptor (VDR) signaling pathway (AID 743222; calls by dose curve)
Method in brief: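 Using LiveBLAzer B/G FRET detection, agonism was scored in VDR-bla cells exposed overnight (16 h, 37C) to DMSO-dissolved compounds; substrate incubation was 2 h at room temperature.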

Measured: Potency

[Cl][Bi]([Cl])([c]1ccccc1)([c]1ccccc1)[c]1ccccc1
active: [2] 19.2 µM | [3] 3.45 µM | [4] 5.42 µM | [5] 48.7 µM | [6] 5.46 µM | [7] 4.87 µM | [8] 5.46 µM | [9] 10.9 µM | [10] 3.87 µM
inactive: [1]

Oc1cc2ccccc2c2ccccc12
active: [1] 8.63 µM | [2] 24.3 µM | [3] 3.89 µM | [4] 9.69 µM | [5] 9.77 µM | [6] 6.92 µM | [7] 5.49 µM | [8] 11 µM | [9] 9.77 µM | [10] 2.45 µM

CCCCCCCC/C=C/CCCCCCCC1=NCCN1CCO
active: [3] 43.6 µM | [4] 24.3 µM | [5] 19.5 µM | [6] 30.9 µM | [7] 49 µM | [11] 54.9 µM | [8] 21.9 µM | [10] 34.7 µM
inactive: [1] | [2]

CC/C(=C(\c1ccc(O)cc1)c1ccc(OCCN(C)C)cc1)c1ccccc1
inactive: [1]
active: [2] 54.6 µM | [3] 17.4 µM | [4] 15.4 µM | [5] 27.6 µM | [6] 11 µM | [7] 21.9 µM | [8] 15.5 µM | [9] 24.6 µM | [10] 17.4 µM

CCCCC(CC)CN=C(N)NC(N)=NCCCCCCN=C(N)NC(N)=NCC(CC)CCCC (configuration not stated)
active: [2] 21.1 µM | [3] 11.9 µM | [4] 9.44 µM | [5] 23.7 µM | [6] 6.68 µM | [7] 8.41 µM | [8] 13.3 µM | [9] 21.1 µM | [10] 23.7 µM
inactive: [1]

O=C(Nc1cccc(Cl)c1)OCC#CCCl
active: [2] 27.3 µM | [3] 24.5 µM | [4] 54.5 µM | [5] 19.5 µM | [6] 38.9 µM | [12] 11 µM | [10] 43.6 µM
inactive: [1]

NNc1nc(-c2ccc([N+](=O)[O-])cc2)cs1
inactive: [2] | [9] | [14]
active: [1] 9.69 µM | [3] 24.5 µM | [13] 9.69 µM

CCCCCCCC[N+](CCCCCCCC)(CCCCCCCC)CCCCCCCC
active: [2] 43.2 µM | [3] 10.9 µM | [4] 13.7 µM | [5] 4.89 µM | [6] 6.15 µM | [7] 6.9 µM | [9] 21.8 µM | [10] 8.69 µM
inactive: [1]

CCCCCCOC(=O)c1ccc(O)cc1
38.9 µM (active) and inactive: [6]
not listed: [7] | [10] | [11] | [12] | [13] | [14]
inactive: all other assays above

CC(C)=CCOc1ccc(/C=C/C(=O)c2ccc(OCC=C(C)C)cc2OCC(=O)O)cc1
inactive: [1] | [2] | [5] | [18] | [10]
active: [3] 29.8 µM | [13] 3.35 µM | [6] 29.8 µM | [9] 21.1 µM

Oc1cccc(-c2c3nc(c(-c4cccc(O)c4)c4ccc([nH]4)c(-c4cccc(O)c4)c4nc(c(-c5cccc(O)c5)c5ccc2[nH]5)CC4)C=C3)c1
active: [2] 26.6 µM and 29.8 µM | [3] 29.8 µM | [6] 13.3 µM | [8] 21.1 µM | [10] 26.6 µM
inactive: [1] | [4] | [5]

Reference: PubChem BioAssay (Tox21)
